Key:
Test in all cases: log2 ratio of Biotin-Ahx-Ub-VS probe labelling (fragment/DMSO); higher = less target engagement (more negative = stronger competition), active = hit call of the paper (q ≤ 0.05, log2 ratio ≤ -1)
Conditions in all cases: compound concentration: 200 uM; treatment time: 3 h
USP34 = USP34 (UniProt Q70CQ2)
How it was run: (§1)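 Global-median-normalised Spectronaut label-free quantities were compared by unpaired t-test, and values are average log2 ratios of fragment over vehicle. Only proteins with ≥2 unique peptides were used. HEK293T lysate (495 µg per sample) was treated in triplicate with fragment at 200 µM or vehicle for 3 h and then with Biotin-Ahx-Ub-VS at 0.5 µM final for 1 h. Labelled DUBs were then NeutrAvidin-enriched, digested with LysC and trypsin, and run by diaPASEF LC-MS/MS.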

USP36 = target: T1, USP36 (UniProt Q9P275)
T1 sequence (whole entry): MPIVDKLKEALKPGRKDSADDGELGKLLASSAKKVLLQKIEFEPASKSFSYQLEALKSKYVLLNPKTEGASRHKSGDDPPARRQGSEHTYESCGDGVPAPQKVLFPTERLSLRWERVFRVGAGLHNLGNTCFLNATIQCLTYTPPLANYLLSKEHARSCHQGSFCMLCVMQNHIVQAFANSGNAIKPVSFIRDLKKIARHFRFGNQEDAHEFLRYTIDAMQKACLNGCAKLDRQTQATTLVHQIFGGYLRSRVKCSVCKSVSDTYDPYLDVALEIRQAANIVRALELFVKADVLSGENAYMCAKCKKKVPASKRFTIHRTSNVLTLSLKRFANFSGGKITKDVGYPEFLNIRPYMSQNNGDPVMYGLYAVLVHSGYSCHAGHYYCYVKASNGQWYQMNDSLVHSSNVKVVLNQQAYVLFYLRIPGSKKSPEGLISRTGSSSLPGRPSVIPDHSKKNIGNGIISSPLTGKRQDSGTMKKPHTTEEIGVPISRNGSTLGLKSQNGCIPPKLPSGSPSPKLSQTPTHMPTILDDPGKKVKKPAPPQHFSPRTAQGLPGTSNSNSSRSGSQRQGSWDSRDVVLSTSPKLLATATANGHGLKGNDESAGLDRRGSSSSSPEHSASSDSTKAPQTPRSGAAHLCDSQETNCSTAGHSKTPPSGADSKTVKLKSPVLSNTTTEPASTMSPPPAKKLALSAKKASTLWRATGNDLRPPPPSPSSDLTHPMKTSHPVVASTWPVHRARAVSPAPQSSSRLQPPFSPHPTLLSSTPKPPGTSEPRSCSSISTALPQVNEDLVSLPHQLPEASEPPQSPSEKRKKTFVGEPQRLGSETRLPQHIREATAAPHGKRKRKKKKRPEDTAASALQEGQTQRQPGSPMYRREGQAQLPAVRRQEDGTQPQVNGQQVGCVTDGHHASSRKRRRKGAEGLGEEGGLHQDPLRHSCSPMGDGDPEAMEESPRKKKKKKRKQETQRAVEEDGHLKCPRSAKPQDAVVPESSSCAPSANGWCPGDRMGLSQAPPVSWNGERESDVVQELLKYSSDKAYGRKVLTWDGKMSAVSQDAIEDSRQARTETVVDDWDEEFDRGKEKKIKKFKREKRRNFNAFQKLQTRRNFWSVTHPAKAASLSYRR
How it was run: as §1

USP38 = target: T2, USP38 (UniProt Q8NB14)
T2 sequence (whole entry): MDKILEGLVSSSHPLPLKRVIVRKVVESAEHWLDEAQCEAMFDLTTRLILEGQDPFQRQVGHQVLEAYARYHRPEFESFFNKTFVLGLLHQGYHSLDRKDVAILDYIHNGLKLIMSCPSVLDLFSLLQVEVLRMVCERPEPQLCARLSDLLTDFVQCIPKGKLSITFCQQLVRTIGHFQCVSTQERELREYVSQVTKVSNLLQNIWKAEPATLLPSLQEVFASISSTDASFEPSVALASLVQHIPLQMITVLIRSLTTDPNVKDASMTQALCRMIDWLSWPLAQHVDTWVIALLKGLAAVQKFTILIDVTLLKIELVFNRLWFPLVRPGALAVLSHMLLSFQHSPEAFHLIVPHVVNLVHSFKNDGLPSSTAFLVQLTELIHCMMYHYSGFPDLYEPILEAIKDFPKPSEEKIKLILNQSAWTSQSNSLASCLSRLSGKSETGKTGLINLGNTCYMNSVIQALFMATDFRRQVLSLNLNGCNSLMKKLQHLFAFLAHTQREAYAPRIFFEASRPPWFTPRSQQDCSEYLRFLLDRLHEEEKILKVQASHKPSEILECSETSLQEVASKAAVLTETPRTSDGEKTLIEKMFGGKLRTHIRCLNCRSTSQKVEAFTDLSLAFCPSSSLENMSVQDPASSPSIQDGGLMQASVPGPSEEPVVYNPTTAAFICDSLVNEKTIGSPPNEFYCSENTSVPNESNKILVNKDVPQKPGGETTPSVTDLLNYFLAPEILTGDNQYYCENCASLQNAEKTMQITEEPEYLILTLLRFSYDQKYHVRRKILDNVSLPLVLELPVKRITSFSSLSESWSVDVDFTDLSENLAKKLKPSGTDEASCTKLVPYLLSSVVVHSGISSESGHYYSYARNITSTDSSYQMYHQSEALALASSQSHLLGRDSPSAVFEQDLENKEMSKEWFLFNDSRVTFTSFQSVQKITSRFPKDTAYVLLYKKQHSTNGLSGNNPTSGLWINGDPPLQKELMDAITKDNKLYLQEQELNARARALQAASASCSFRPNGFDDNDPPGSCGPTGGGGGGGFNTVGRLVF
How it was run: as §1

USP39 = target: T3, USP39 (UniProt Q53GS9)
T3 sequence (whole entry): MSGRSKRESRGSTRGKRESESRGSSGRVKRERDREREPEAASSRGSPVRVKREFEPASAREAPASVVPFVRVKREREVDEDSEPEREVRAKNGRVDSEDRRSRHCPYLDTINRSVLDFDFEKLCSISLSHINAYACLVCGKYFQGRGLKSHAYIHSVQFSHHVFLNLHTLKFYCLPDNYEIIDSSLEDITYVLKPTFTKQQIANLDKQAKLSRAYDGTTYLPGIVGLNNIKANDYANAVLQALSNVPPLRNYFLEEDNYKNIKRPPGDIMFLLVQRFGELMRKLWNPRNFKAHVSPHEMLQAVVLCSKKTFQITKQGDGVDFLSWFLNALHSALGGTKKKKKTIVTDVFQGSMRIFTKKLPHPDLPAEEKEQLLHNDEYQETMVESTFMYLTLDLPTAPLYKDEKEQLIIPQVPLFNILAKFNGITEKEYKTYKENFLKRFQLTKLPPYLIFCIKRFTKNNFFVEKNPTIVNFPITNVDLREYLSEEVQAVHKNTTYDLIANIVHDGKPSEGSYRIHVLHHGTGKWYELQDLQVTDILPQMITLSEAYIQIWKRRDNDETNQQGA
How it was run: as §1

USP4 = target: T4, USP4 (UniProt Q13107)
T4 sequence (whole entry): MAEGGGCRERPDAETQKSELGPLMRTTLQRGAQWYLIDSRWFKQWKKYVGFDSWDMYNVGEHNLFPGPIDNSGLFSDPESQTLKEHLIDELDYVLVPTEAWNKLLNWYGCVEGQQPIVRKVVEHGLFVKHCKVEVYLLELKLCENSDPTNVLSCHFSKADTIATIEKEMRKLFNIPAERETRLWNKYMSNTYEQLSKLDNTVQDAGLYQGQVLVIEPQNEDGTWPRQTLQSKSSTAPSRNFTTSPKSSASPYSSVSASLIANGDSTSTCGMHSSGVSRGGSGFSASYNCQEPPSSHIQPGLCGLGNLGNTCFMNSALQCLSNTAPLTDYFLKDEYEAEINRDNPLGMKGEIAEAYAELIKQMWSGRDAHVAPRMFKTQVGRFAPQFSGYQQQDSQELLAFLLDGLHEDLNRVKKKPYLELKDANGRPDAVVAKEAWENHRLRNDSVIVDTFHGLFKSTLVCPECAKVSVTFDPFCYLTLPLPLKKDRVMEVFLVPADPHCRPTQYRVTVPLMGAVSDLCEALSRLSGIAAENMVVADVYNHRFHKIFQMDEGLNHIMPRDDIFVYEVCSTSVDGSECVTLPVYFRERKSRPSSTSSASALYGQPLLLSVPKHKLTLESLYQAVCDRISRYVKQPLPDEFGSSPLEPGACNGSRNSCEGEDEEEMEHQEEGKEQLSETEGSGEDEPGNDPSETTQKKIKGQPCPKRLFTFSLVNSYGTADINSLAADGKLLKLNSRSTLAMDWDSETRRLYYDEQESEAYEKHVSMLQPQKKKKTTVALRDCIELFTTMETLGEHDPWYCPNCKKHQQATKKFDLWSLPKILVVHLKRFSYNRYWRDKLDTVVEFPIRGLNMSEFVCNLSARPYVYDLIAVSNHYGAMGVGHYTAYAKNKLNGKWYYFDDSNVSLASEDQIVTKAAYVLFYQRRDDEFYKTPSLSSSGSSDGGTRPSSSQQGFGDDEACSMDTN
How it was run: as §1

Measured: log2 ratio of Biotin-Ahx-Ub-VS probe labelling

USP34, sequence (Q70CQ2 whole entry, the tested form may be a part): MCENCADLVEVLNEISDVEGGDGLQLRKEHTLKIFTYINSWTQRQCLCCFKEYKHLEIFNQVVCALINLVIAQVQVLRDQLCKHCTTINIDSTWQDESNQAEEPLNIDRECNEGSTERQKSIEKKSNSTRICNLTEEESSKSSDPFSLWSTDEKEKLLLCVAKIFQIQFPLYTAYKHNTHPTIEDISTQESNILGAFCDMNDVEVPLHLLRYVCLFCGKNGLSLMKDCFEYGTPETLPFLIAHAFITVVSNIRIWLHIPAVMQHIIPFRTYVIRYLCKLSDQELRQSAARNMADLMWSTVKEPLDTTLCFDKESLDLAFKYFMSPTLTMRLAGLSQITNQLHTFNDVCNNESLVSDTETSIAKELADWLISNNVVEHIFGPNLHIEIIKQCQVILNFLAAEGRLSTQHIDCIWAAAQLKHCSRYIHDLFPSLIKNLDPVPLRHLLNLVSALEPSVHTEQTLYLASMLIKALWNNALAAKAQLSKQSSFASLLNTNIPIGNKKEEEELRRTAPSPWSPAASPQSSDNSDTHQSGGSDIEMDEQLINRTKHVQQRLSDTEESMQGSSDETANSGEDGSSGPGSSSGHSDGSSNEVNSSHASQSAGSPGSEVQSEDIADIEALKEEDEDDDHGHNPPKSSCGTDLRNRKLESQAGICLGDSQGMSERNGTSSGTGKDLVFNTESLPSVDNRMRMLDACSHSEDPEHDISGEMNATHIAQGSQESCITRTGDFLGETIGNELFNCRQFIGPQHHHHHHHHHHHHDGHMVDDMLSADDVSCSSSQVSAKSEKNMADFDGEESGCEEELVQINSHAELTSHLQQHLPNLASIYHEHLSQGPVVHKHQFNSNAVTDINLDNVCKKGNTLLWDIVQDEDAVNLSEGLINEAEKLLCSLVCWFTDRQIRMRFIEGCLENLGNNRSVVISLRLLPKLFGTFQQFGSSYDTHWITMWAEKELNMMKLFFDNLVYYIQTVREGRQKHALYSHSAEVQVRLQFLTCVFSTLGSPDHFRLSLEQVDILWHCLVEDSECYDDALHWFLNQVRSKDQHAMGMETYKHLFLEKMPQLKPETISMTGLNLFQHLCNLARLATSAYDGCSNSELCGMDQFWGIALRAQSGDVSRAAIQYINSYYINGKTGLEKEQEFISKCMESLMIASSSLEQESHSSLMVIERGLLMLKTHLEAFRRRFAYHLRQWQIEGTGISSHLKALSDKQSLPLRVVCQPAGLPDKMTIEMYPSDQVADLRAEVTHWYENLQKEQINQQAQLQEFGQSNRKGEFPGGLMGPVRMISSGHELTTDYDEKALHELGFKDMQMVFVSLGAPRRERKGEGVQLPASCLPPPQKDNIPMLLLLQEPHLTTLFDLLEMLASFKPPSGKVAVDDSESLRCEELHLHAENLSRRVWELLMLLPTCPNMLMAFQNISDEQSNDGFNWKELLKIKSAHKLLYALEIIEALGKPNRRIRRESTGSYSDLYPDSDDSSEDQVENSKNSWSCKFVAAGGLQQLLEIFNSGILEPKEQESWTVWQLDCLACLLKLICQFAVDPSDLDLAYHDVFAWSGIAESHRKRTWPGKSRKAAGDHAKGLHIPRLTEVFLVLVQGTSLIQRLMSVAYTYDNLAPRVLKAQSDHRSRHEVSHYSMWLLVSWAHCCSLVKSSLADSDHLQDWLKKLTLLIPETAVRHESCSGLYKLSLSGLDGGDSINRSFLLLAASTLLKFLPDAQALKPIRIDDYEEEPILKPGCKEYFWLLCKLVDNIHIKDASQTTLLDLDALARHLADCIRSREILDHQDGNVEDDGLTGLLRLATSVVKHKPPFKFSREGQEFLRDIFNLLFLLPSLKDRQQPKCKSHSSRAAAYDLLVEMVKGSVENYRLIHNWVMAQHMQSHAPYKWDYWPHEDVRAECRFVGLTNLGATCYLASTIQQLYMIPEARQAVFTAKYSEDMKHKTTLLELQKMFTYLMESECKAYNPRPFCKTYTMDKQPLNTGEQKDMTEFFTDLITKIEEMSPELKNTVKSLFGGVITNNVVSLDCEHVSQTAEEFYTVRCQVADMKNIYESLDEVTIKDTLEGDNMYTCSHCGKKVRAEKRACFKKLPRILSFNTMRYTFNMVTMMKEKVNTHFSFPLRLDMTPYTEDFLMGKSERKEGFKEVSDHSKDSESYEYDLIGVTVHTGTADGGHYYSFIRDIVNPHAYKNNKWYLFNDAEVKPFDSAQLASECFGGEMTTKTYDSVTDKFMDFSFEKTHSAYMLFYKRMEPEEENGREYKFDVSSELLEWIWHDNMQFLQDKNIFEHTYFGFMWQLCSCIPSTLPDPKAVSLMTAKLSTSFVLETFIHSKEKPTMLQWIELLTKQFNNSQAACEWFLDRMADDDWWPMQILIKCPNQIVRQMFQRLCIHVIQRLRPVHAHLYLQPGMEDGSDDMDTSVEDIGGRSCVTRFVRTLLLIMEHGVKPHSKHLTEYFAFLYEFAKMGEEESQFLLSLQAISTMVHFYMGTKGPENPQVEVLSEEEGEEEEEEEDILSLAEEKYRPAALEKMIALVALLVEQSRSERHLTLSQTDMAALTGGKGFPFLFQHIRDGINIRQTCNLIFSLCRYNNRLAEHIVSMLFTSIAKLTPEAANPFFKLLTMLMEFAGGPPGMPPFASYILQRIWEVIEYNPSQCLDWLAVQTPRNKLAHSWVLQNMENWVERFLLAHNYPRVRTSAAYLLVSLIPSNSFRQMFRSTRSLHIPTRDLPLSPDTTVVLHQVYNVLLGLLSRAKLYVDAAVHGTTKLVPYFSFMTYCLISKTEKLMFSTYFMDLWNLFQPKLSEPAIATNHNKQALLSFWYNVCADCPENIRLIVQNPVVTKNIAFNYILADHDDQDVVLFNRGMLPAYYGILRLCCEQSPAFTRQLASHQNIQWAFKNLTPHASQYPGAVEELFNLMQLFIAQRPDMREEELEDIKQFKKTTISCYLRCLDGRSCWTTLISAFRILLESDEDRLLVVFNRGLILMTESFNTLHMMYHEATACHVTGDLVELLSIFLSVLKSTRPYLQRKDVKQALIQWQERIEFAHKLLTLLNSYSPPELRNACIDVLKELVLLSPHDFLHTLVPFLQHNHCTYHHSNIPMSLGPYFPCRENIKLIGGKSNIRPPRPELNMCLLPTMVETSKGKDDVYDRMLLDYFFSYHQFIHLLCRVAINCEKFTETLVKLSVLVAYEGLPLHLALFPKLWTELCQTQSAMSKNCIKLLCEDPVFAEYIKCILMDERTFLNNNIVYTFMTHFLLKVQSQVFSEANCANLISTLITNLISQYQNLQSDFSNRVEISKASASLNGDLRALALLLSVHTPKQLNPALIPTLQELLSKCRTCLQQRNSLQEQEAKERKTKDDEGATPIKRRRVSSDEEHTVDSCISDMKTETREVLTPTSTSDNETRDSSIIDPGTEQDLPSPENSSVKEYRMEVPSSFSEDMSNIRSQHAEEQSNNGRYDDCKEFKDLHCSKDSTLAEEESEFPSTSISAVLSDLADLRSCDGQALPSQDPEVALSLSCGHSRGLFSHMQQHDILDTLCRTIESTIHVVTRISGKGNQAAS

Cc1ccc(-c2nnc(C)[nH]2)c(NC(=O)CCl)c1
inactive: USP34 0.0375 | USP36 -0.152 | USP38 0.151 | USP39 0.182 | USP4 0.0297
